# According to PubChem BioAssay (NCATS):
# Inconclusive results are not listed. Active and inactive are the calls of the source. Unless noted, calls follow the shape of the dose curve; as a rule, active = well fitted curve in the direction sought with a large enough effect; inconclusive = small, poorly fitted or top-dose-only effect, or another doubt; inactive = no such curve, though single readings can be large; an effect the other way counts as inactive or inconclusive.
# Tests used:
# [1] = biological target: Catechol O-methyltransferase (Homo sapiens) (UniProt P21964); assay: Confirmatory Screen for Target Class Profiling of Small Molecule Inhibitors of Methyltransferases (AID 1745852; calls by dose curve; also: potency is read from the fitted curve at half-maximal effect; as to activity change, negative = inhibition: % is scaled to controls: 0 for no effect and ±100 for the full control effect); settings: MTase-Glo luminescence, SAH detection, recombinant enzyme; measured here: COMT max response; stronger effect = lower value
# Sequence of Catechol O-methyltransferase (Homo sapiens) (P21964 whole entry, looked up): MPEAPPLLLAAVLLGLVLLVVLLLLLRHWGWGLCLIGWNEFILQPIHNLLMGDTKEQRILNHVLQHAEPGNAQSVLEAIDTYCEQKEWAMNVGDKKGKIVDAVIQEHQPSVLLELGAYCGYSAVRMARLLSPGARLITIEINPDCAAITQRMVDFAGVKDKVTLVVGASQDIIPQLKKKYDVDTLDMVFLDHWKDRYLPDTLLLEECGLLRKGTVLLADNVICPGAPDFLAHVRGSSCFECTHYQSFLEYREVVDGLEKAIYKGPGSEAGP
# [2] = biological target: Guanidinoacetate N-methyltransferase (Homo sapiens) (UniProt Q14353); assay: as above; settings: MTase-Glo luminescence, SAH detection, recombinant enzyme; activity change, negative = inhibition: at 57.3 µM (top of the series) unless noted; series mostly up to 57.3 µM
# [3] = biological target: Nicotinamide N-methyltransferase (Homo sapiens) (UniProt P40261); assay: as above; settings: MTase-Glo luminescence, SAH detection, recombinant enzyme; measured here: NNMT max response; stronger effect = lower value
# Sequence of Nicotinamide N-methyltransferase (Homo sapiens) (P40261 whole entry, looked up): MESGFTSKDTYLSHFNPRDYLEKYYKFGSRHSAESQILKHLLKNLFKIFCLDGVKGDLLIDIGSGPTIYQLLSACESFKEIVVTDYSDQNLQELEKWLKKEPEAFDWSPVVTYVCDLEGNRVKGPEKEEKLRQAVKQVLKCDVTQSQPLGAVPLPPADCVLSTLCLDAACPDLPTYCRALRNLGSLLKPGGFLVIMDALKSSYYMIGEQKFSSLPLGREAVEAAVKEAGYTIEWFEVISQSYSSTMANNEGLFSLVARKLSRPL
# [4] = biological target: Phenylethanolamine N-methyltransferase (Homo sapiens) (UniProt P11086); assay: as above; settings: MTase-Glo luminescence, SAH detection, recombinant enzyme; measured here: PNMT max response; stronger effect = lower value
# Sequence of Phenylethanolamine N-methyltransferase (Homo sapiens) (P11086 whole entry, looked up): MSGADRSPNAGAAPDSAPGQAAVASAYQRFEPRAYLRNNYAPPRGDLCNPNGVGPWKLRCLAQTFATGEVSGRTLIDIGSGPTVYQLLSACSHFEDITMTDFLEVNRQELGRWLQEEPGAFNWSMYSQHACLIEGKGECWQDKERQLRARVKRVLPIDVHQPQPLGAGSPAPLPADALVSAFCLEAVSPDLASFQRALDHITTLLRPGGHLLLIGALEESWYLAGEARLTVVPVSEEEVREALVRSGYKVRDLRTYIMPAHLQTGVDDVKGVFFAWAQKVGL
# [5] = NCATS anti-infectives library activity on HEK293 viability as a counter-qHTS vs the C. elegans viability qHTS (AID 1745854); settings: HEK293 viability counter-screen; series mostly up to 41.8 µM; also: % is scaled to controls: 0 for no effect and ±100 for the full control effect
# How it was run: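 HEK293 cells, 1500 per well, exposed 24 hr at 37C in 5% CO2 to compounds in a 1:5 titration, up to 41.7 uM final. Viability read as CellTiter-Glo luminescence after 10 min at room temperature.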
# [6] = qHTS drug screen for cell cycle checkpoint inhibitors in PARPi-resistant BRCA-mutant ovarian cancer cell lines. (AID 1963452; calls by dose curve); settings: PEO1/OlaR viability, CellTiter-Glo luminescence, 96 h, stronger effect = lower value
# How it was run: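 PEO1, PEO4 and PEO1/OlaR ovarian cancer cells, 600 per well, exposed 96 h at 37C to a dilution series. Viability read by CellTiter-Glo luminescence, normalized to DMSO and empty wells; activity summarized as Z-AUC.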
# [7] = AP1 Signaling Pathway (AID 357; active = well fitted curve in either direction with a large enough effect, not every such curve was filed as active; also: % is scaled to controls: 0 for no effect and ±100 for the full control effect); settings: ME-180 AP-1-bla reporter, EGF-induced, beta-lactamase ratio, 5 h; at 7.69 µM (top of the series) unless noted
# How it was run: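 Titration-series screen for positive or negative modulators of EC50 EGF-induced signaling in ME-180 cells carrying an AP-1-driven beta-lactamase reporter. After 5 hours at 37 degrees Celsius, CCF4 460nm/530nm emission ratio gave %Activity; AC50 values derived.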
# [8] = biological target: Cytochrome P450 1A2 (Homo sapiens) (UniProt P05177); assay: p450-cyp1a2 (AID 410; calls by dose curve;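 also: -100% = full effect of reference inhibitor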); settings: recombinant CYP1A2, luciferin-ME demethylation, luminescence; series mostly up to 57 µM
# Sequence of Cytochrome P450 1A2 (Homo sapiens) (P05177 whole entry, looked up): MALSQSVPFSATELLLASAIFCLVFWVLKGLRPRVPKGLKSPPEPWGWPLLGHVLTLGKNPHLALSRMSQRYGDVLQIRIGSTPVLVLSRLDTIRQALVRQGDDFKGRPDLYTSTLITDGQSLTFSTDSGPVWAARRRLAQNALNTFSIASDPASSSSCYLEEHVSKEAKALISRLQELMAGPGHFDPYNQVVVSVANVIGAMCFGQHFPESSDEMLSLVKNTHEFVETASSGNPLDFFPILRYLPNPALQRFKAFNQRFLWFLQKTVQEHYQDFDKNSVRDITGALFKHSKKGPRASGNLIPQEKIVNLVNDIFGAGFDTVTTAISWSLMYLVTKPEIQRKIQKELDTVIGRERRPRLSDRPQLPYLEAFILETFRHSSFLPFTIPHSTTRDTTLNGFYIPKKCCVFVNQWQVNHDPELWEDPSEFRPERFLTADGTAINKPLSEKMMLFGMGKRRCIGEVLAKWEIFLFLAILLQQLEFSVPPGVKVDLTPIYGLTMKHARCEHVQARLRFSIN
# How it was run: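 Human CYP1A2 (20nM) demethylated Luciferin-ME at its Km (100uM) in 100mM KPO4. After 10 min compound preincubation, NADPH regeneration ran the reaction 60 min at room temperature. Luciferin was read by luminescence, normalized to 57 uM furafylline.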
# [9] = NFAT Signaling Pathway (AID 444; active = well fitted curve in either direction with a large enough effect, not every such curve was filed as active;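 also: carbachol stimulus at about its EC50 of 1 µM final; % is scaled to controls: 0 for no effect and ±100 for the full control effect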); settings: Jurkat NFAT-bla M1, carbachol, beta-lactamase ratio, 5 h; at 7.69 µM (top of the series) unless noted
# How it was run: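 Jurkat cells with NFAT-driven β-lactamase reporter and co-expressed M1 receptor, stimulated with carbachol (final 1 uM, ~EC50), compound titration, 5 h at 37 °C. CCF4 loaded 1 h at RT; 460/530 nm ratio gave %activity and AC50.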
# [10] = biological target: Glucocorticoid receptor (Homo sapiens) (UniProt P04150); assay: GR-GFP Redistribution (AID 450;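 active = compounds whose dose series gives a full or clear partial fitted curve of increased nuclear translocation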; also: potency is read from the fitted curve at half-maximal effect); settings: U2OS GR-GFP nuclear translocation, laser cytometry, 2 h
# Sequence of Glucocorticoid receptor (Homo sapiens) (P04150 whole entry, looked up, the tested form may be a part): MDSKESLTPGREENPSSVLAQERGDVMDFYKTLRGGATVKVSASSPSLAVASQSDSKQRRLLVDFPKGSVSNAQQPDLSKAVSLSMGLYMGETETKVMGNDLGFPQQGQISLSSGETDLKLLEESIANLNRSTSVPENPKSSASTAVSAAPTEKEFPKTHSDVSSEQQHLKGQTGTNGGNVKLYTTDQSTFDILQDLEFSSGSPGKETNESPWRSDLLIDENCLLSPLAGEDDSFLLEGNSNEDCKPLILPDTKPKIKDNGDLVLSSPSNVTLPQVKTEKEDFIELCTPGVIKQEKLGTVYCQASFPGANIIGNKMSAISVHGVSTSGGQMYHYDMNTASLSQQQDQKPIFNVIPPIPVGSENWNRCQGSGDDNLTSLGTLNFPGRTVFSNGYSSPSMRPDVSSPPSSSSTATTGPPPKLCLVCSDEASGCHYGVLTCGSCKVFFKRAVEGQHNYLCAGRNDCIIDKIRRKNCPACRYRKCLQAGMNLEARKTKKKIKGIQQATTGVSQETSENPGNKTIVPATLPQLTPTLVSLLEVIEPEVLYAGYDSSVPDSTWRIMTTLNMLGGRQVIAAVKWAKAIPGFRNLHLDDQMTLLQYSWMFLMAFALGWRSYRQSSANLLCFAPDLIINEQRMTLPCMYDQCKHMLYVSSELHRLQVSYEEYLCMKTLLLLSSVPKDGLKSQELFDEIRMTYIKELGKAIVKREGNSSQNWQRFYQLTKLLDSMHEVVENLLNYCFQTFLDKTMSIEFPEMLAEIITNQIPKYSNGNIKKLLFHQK
# [11] = biological target: Glucocorticoid receptor (Homo sapiens) (UniProt P04150); assay: GR-EFC Redistribution (AID 451; calls by dose curve; also: potency is read from the fitted curve at half-maximal effect); settings: CHO-K1 GR-EFC translocation, beta-gal luminescence, 2 h
# How it was run: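 CHO-K1 cells expressing nuclear EA and GR-ED fragments of b-gal; compounds titrated up to 46 uM final, 2 h at 37 C. GR nuclear translocation read as complemented b-gal luminescence after 1 h RT detection.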
# [12] = biological target: 3',5'-cyclic-AMP phosphodiesterase 4B (Homo sapiens) (UniProt Q07343); assay: qHTS Assay for Inhibitors of PDE-IV (AID 607; active = well fitted activation curve with a large enough effect in the main read-out, with a control signal flat, not every such curve was filed as active; also: % of control where 0% means no effect); settings: HEK293 ACTOne CNG channel cells, membrane potential fluorescence; series mostly up to 22.9 µM
# Sequence of 3',5'-cyclic-AMP phosphodiesterase 4B (Homo sapiens) (Q07343 whole entry, looked up): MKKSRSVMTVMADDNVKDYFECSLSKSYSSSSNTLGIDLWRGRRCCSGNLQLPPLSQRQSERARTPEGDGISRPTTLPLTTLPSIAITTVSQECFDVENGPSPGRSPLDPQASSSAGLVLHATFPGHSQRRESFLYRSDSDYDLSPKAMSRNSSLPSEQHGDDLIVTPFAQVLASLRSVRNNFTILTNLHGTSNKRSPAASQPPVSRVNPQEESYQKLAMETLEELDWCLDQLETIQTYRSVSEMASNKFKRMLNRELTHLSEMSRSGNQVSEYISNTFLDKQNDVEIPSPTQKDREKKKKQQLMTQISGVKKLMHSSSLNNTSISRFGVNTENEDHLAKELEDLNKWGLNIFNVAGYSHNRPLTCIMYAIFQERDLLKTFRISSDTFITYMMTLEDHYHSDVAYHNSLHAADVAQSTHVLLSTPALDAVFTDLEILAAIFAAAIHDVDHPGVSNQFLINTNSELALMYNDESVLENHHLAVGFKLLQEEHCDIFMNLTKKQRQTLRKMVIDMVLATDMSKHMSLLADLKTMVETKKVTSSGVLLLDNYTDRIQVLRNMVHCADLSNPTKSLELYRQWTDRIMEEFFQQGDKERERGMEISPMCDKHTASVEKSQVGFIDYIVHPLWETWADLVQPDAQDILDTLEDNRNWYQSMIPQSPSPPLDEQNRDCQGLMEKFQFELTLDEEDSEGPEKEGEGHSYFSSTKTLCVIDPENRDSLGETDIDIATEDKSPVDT
# How it was run: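 HEK293 ACTOne cells with CNG channel (1000/well), endogenous PDE4; membrane potential dye, compounds up to 22.9 uM final. Fluorescence Ex 535/Em 590; RO 20-1724 (100 uM final) as reference.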
# [13] = biological target: Guanine nucleotide-binding protein G(i) subunit alpha-1 (Homo sapiens) (UniProt P63096); assay: qHTS Assay for Inhibitors of RGS12 GoLoco Motif Activity (Green Fluorophore) (AID 879); settings: Galphai1/FITC-RGS12 GoLoco peptide, fluorescence polarization; series mostly up to 57.1 µM;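 also: 0% = labeled peptide with Gαi1 and full inhibition = labeled peptide alone without protein; negative values mean loss of peptide binding seen as reduced polarization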
# Sequence of Guanine nucleotide-binding protein G(i) subunit alpha-1 (Homo sapiens) (P63096 whole entry, looked up): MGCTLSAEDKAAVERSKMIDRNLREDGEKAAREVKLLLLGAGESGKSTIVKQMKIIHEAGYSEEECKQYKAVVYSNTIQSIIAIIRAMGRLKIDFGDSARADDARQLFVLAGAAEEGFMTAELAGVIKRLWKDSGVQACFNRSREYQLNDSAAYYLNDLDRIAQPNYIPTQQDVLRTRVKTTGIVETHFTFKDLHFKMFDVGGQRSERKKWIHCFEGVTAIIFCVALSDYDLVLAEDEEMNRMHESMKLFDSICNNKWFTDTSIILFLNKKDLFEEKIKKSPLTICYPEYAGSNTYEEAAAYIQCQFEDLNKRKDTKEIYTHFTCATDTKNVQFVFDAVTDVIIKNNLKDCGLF
# How it was run: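 Fluorescence polarization assay: 50 nM Gαi1 with 10 nM FITC-labeled RGS12 GoLoco peptide in 10 mM Tris pH 7.5, 150 mM NaCl, 0.1 mM GDP, 0.05% NP40, 10 min at room temperature with compound.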
# [14] = biological target: Cytochrome P450 3A4 (Homo sapiens) (UniProt P08684); assay: qHTS Assay for Activators of Cytochrome P450 3A4 (AID 885); settings: recombinant CYP3A4, Luciferin-PPXE luminescence, 60 min; series mostly up to 57.1 µM; also: nearly all actives have a fitted effect of over 65% in size
# Sequence of Cytochrome P450 3A4 (Homo sapiens) (P08684 whole entry, looked up): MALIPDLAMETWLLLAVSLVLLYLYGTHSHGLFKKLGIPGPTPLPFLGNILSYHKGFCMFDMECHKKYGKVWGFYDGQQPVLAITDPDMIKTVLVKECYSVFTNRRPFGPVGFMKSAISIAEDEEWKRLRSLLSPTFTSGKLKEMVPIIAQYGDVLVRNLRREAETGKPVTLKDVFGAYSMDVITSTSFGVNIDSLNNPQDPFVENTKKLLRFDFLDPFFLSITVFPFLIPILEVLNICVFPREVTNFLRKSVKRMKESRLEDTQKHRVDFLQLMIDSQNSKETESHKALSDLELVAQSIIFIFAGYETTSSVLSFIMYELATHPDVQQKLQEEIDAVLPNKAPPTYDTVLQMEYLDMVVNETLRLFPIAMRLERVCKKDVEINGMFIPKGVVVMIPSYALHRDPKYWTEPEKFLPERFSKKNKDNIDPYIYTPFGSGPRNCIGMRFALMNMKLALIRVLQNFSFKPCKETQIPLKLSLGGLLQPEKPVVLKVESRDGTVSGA
# How it was run: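 Human CYP3A4 (20 nM) with Luciferin-PPXE at 25 uM (its KM) in 200 mM KPO4; 10 min compound preincubation, then NADPH regeneration and 60 min reaction at RT. Luciferin read by luminescence; normalized to 57 uM ketoconazole full inhibition.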
# [15] = qHTS Assay for Identification of Small Molecule Antagonists for NFkB Signaling Pathway (AID 895; active = well fitted inhibition curve with a large enough effect in the signal ratio, with a control signal flat, not every such curve was filed as active; the % refers to the signal ratio; also: potency is read from the fitted curve at half-maximal effect); settings: NFkB beta-lactamase reporter cells, FRET ratio 460/530; stimulated with 10 pM TNF alpha
# How it was run: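 ME-180 NFkB-bla cells (beta-lactamase under NFkB response element), plated overnight, treated with compound then 10 pM TNF alpha (about EC50) for 5 hrs at 37 C. LiveBLAzer FRET read at 460/530 nm emission, 405 nm excitation.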
# [16] = biological target: Muscarinic acetylcholine receptor M1 (Rattus norvegicus) (UniProt P08482); assay: qHTS Assay for Antagonists of Acetylcholine Muscarinic M1 Receptor: Kinetic Measurement of Intracellular Calcium Response (AID 943); settings: M1-expressing cells, kinetic intracellular calcium fluorescence; series mostly up to 35.3 µM;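 also: Fluo-4 calcium signal as peak divided by basal fluorescence over 4 min; nearly all actives have a fitted effect of over 75% in size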
# How it was run: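 CHO cells stably expressing rat M1 were loaded with no-wash Fluo-4 dye for 1 h at 37C, pre-incubated 10 min with compound, then challenged with EC80 carbachol (100 nM final); kinetic calcium read 4 min, peak/basal ratio.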
# [17] = biological target: Pyruvate kinase (Leishmania mexicana) (UniProt Q27686); assay: qHTS Validation Assay for Inhibitors of Leishmania Mexicana Pyruvate Kinase (AID 945);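 also: 0% = DMSO only neutral control wells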; settings: purified L. mexicana pyruvate kinase, enzyme activity, E451W mutant enzyme; series mostly up to 57.5 µM
# How it was run: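 Luminescent ATP detection (PKLight) after a 1 h room-temperature reaction of 0.2 nM LmPYK E451W mutant with 0.5 mM PEP and 0.1 mM ADP at pH 7.2. Activity is normalized to DMSO-only control wells.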
# [18] = biological target: Pyruvate kinase PKM (Homo sapiens) (UniProt P14618); assay: qHTS Assay for Activators of Human Muscle Pyruvate Kinase (AID 954; active = well fitted curve in the direction sought with a large enough effect, not every such curve was filed as active;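 also: 0% = uninhibited enzyme and -100% = no enzyme or full thiadiazolimine inhibition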); settings: purified human muscle pyruvate kinase, luciferase-coupled luminescence, 1 h; series mostly up to 57.5 µM
# Sequence of Pyruvate kinase PKM (Homo sapiens) (P14618 whole entry, looked up): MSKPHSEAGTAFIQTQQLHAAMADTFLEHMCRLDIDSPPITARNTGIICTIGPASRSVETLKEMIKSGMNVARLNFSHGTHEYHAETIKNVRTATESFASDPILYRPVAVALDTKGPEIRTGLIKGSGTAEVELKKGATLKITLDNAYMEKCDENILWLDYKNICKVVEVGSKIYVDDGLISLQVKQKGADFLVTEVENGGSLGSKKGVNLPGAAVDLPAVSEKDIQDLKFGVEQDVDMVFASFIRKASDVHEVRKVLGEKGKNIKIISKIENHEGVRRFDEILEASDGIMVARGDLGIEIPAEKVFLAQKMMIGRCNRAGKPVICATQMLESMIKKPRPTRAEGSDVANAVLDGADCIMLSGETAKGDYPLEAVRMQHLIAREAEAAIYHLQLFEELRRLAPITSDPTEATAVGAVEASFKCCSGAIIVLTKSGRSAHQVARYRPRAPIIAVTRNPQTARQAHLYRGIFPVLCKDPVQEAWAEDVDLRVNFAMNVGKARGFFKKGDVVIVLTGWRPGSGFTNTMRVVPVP
# How it was run: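 Purified human PKM2 (0.1 nM) with 0.5 mM PEP (Km) and 0.1 mM ADP in 50 mM imidazole pH 7.2, KCl, MgCl2, 1 h at room temperature; ATP formed read by coupled luciferase luminescence. Normalized to no-enzyme/110 uM thiadiazolimine inhibition; 0.3 nM enzyme column for activation.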
# [19] = biological target: Alpha-galactosidase A (Homo sapiens) (UniProt P06280); assay: Counterscreen for Glucocerebrosidase Inhibitors: qHTS Assay for Human alpha-Galactosidase at pH 4.5 (AID 992); settings: purified enzyme, fluorogenic substrate; series mostly up to 76.9 µM; also: 0% is about no effect
# Sequence of Alpha-galactosidase A (Homo sapiens) (P06280 whole entry, looked up): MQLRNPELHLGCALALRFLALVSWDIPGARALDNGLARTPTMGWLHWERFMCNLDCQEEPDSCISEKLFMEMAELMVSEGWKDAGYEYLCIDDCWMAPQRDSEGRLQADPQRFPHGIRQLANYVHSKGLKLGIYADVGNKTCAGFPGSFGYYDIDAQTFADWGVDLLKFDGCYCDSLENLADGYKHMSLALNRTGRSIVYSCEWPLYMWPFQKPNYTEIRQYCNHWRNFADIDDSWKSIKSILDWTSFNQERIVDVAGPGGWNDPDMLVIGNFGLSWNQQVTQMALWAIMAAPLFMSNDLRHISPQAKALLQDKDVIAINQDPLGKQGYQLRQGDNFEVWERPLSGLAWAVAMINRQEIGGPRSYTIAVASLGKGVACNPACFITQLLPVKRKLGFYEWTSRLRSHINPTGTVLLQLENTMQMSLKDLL
# How it was run: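 Human enzyme (2 nM) with 80 uM 4-methylumbelliferyl alpha-D-galactopyranoside in 50 mM citric acid, 0.005% Tween-20, pH 4.5, 20 min at room temperature. Compounds 0.7 nM–77 uM; fluorescence Ex 365/Em 440 after pH 10 stop; AC50 from Hill fits.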
# [20] = biological target: alpha-glucosidase (Oryza sativa, rice) (UniProt Q653V4); assay: Counterscreen for Glucocerebrosidase Inhibitors: qHTS Assay for Rice alpha-Glucosidase at pH 5.0 (AID 997); settings: rice alpha-glucosidase enzyme activity; series mostly up to 76.9 µM;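 also: 0% = full activity with enzyme and -100% = basal without enzyme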
# How it was run: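 Rice alpha-glucosidase (4 nM final) with 400 uM 4-methylumbelliferyl-alpha-D-glucopyranoside in citrate buffer pH 5.0, 20 min at room temperature, stopped at pH 10; fluorescence 365/440 nm, compounds 0.7 nM–77 uM, AC50 from Hill fits.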
smiles,measurement,setting,value
Cc1c(C(=O)O)ccc2c1N[C@@H](c1cccc(C(F)(F)F)c1)[C@H]1CC=C[C@@H]21,activity,[1],-4.24%
same,"activity change, negative = inhibition",[2],-0.164%
same,activity,[3],-5.85%
same,activity,[4],-7.15%
COc1ccc(OCc2cc(C(=O)NC(CO)C(C)C)no2)c2ccccc12 (stereo not drawn),activity,[1],3.87%
same,"activity change, negative = inhibition",[2],1.38%
same,activity,[3],5.13%
same,activity,[4],0.331%
Cc1ccc([C@@H]2CN(c3cc(N4CCC(O)CC4)ncn3)C[C@H]2N(C)C)cc1,activity,[1],-2.09%
same,"activity change, negative = inhibition",[2],-0.694%
same,activity,[3],-5.73%
same,activity,[4],-0.207%
O=C(CCc1nnc2n(CCc3ccccc3)c(=O)c3ccccc3n12)N1CCC(N2CCCCC2)CC1,activity,[1],4.18%
same,"activity change, negative = inhibition",[2],0.438%
same,activity,[3],-3.96%
same,activity,[4],0%
NC(=O)c1cccc2[nH]c(-c3ccc([C@@H]4CCCN4)cc3F)nc12,activity,[1],-9.14%
same,"activity change, negative = inhibition",[2],-8.18%
same,activity,[3],-23.8%
same,activity,[4],-6.69%
same,Potency,[5],inactive
same,Z-AUC,[6],-0.692 (inactive)
same,Z-AUC,[6]; measured here: PEO1 parental Z-AUC,-1.03
same,Z-AUC,[6]; measured here: PEO4 Z-AUC,-0.377
COc1ncccc1-c1nccn2c(C3CN(Cc4ccccc4O)C3)ncc12,activity,[1],2.23%
same,"activity change, negative = inhibition",[2],2.06% [at 85.7 µM]
same,activity,[3],7.78%
same,activity,[4],3.8%
CCCNc1cc(N2CCC(CCC(=O)NCCN3CCCCCC3)CC2)ncn1,activity,[1],7.42%
same,"activity change, negative = inhibition",[2],8.04%
same,activity,[3],-8.06%
same,activity,[4],0.426%
O=c1cc(O)cc(/C=C\c2ccc(O)c(O)c2)o1,"activity change, negative = inhibition",[7],-18.8% [at 38 µM] (inactive)
same,Potency,[8],inactive
same,"activity change, negative = inhibition",[9],-13.6% [at 38 µM] (inactive)
same,Potency,[10],> 46 µM (inactive)
same,Potency,[11],> 46 µM (inactive)
same,Potency,[12],inactive
same,Potency,[13],inactive
same,outcome,[14],inactive
same,Potency,[15],1.26 µM (active)
same,Potency,[16],inactive
same,outcome,[17],inactive
same,outcome,[18],inactive
same,outcome,[19],inactive
same,outcome,[20],inactive
same,activity,[1],135%
same,Potency,[2],24.3 µM (active)
same,activity,[3],-15.8%
same,activity,[4],-1.5%
CCN(CC)CCCNC(=O)CCc1nnc2n(Cc3ccc(Cl)cc3)c(=O)c3ccccc3n12,activity,[1],4.07%
same,"activity change, negative = inhibition",[2],0%
same,activity,[3],-5.57%
same,activity,[4],0%
Nc1nc(NCc2ccc(Cl)cc2Cl)cc(C2CC(O)C2)n1 (stereo not drawn),activity,[1],1.79%
same,"activity change, negative = inhibition",[2],-2.38%
same,activity,[3],-23.3%
same,activity,[4],-0.704%
